In PubChem BioAssay AID504832 (National Center for Advancing Translational Sciences (NCATS), 2011):
In all, about 310,000 compounds went through this assay and about 18,000 (5.8%) were called active. Not shown: some 22% with an inconclusive outcome. This excerpt belongs to a sample that is enriched for actives. A number with no mark means an inactive call. Calls come from the whole dose curve; as a rule, active = well fitted inhibition curve with a large enough effect; inconclusive = small, poorly fitted or top-dose-only effect, or another doubt; inactive = no such curve, though single readings can be large or run the other way.

Assay: Primary qHTS for delayed death inhibitors of the malarial parasite plastid, 48 hour incubation
Conditions: P. falciparum luciferase growth in erythrocytes; series mostly up to 28.7 µM; activity change, negative = inhibition: at the top concentration
Procedure, shortened: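 Cell-based growth assay: transgenic P. falciparum expressing firefly luciferase, cultured in red cells within RPMI 1640 containing 0.5% w/v Albumax, 24 mM bicarbonate and gentamycin. A drop in luciferase activity indicates inhibition.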
% is set by controls: 0 for no effect and ±100 for the full control effect; potency is the fitted concentration of half-maximal effect.

Row | SMILES | activity change, negative = inhibition | Potency
1 | C=CCNC(=O)COc1coc(CN2CCN(Cc3ccccc3)CC2)cc1=O | 10.4% | 
2 | O=C(C1CC1)N1N=C(c2ccc(Br)cc2)CC1(O)C(F)(F)F (stereo not given) | -12.6% [at 0.00184 µM] | 
3 | COc1ccc(N2CC(C(=O)N[C@@H](C)C(=O)N3CCCCC3)CC2=O)cc1 (stereo not given in full) | -10.3% | 
4 | Cc1ccc(N(Cc2ccccc2O)C(=O)c2ccccc2F)cc1 |  | 9.28 µM (active)
5 | COc1ccc(NC(=O)Cn2ncn3c(cc4ccccc43)c2=O)c(OC)c1OC |  | 10.4 µM (active)
6 | COC(=O)C1=C(O)/C(=C/c2ccc(OCC(=O)Nc3ccccc3)cc2)N=C1C | -10.6% | 
7 | COc1ccccc1N(CC(=O)NC1CCCC1)C(=O)C1(C)CC(=O)N=C2C=CC(C)=CN21 (stereo not given) | 5.48% | 
8 | COc1cc(C(=O)N/C(=C\c2cn(C)c3ccccc23)C(=O)N2CCOCC2)cc(OC)c1OC | -20.3% | 
9 | CC(NC(=O)c1ccccc1C(=O)O)c1ccc(-n2ccnc2)cc1 (stereo not given) | 0% | 
10 | Cc1cc(C)c(S(=O)(=O)N2CCC(C(=O)OCc3c(C)noc3C)CC2)c(C)c1 |  | 11.7 µM (active)
11 | N#CCN(C(=O)COC(=O)C1CC2CCCC(C1)C2=O)c1ccccc1 (stereo not given) | -0.813% | 
12 | CN(C(=O)c1cccc([N+](=O)[O-])c1)c1ccccc1C(=O)NCc1ccccc1 | 13.1% | 
13 | COc1ccc(C(CCN(Cc2ccc(OC)c(OC)c2)C(=O)CCl)c2ccccc2)cc1 (stereo not given) |  | 2.94 µM (active)
14 | N#CCCN(C(=O)COC(=O)c1ccc(S(=O)(=O)N2CCCCCC2)cc1)c1ccccc1 | -10.5% | 
15 | COc1cccc(-c2cc(C(=O)N3CCN(c4ccccc4OC)CC3)no2)c1 | -0.672% | 
16 | CCOc1cc2[nH]c(=O)n(Cc3ccc(C(=O)NCCCN4CCCC4=O)cc3)c(=O)c2cc1OCC | -6.67% | 
17 | CCNC(=S)Nc1ccc(OC(F)(F)F)cc1 | 9.67% | 
18 | Cc1ccc(N2CCN(c3ccc([N+](=O)[O-])cn3)CC2)c(C)c1 | -8.92% [at 0.00184 µM] | 
19 | Cc1ccc(Nc2nc(N)nc(CN3CCN(Cc4ccccc4)CC3)n2)cc1Cl | 6.24% | 
20 | CCOC(=O)c1c(C)[nH]c(C(=O)OCC(=O)c2ccc(OC)cc2OC)c1C | 50.2% | 
21 | O=Cc1cn(-c2ccccc2)nc1-c1ccccn1 | 21.5% | 
22 | CCOC(=O)Cc1ncccc1C(=O)Nc1ccc(OC)cc1 |  | 13.1 µM (active)
23 | O=C1CSc2ccc(S(=O)(=O)NCc3ccccc3)cc2N1 | 18.8% | 

Row | SMILES | activity change, negative = inhibition | Potency
24 | COc1ccc(C(=O)NC2CCN(C(=O)Nc3ccc(F)cc3)CC2)cc1 | -0.699% | 
25 | CCCCC(=O)Nc1c2c(nn1-c1ccc([N+](=O)[O-])cc1)CS(=O)(=O)C2 | 11.6% | 
26 | COc1ccc(C(=O)Nc2sc(C)c(C)c2CN2CCOCC2)cc1 | 17.1% | 
27 | COc1ccc(OCC(=O)NCCS(=O)(=O)N2CCN(c3ccc(F)cc3)CC2)cc1 | -0.428% | 
28 | O=C(Cc1ccccc1)Nc1ccc(C(=O)Nc2ccccc2C(=O)O)cc1 | -11.1% | 
29 | CC1CCCN(CC(O)COCc2ccccc2)C1 (stereo not given) | -5.27% | 
30 | COc1cccc(CN(C)CC(=O)Nc2sc3c(c2C#N)CCC3)c1 | -7.19% | 
31 | COc1ccccc1CNC(=O)CSc1nc(=O)n(Cc2ccncc2)c2c1CCC2 |  | 11.7 µM (active)
32 | COc1ccc(Br)cc1/C=N/NC(=O)c1cccc(S(=O)(=O)N2CCOCC2)c1 | 11.9% [at 5.75 µM] | 
33 | CCC1C(=O)NCCN1C(=O)c1ccc2nc(Cc3ccc(OC)cc3)oc2c1 (stereo not given) | -17.4% | 
34 | CC(C)=CCc1c(O)c(CC=C(C)C)c2occ(-c3ccc(O)cc3)c(=O)c2c1O |  | 2.94 µM (active)
35 | Cc1ccccc1OCc1nnc(SCC(=O)N2c3ccccc3Sc3ccc(Cl)cc32)o1 |  | 10.4 µM (active)
36 | O=C(CSc1nnc2c(n1)[nH]c1ccccc12)NC1CCCCC1 | 0% | 
37 | CC(=O)Nc1ccc(NC(=O)C2CCCN2S(=O)(=O)c2cccc(C(F)(F)F)c2)cc1 (stereo not given) | 56.5% | 
38 | COc1ccc(CCNC(=O)c2nnc(CS(=O)(=O)c3ccccc3)o2)cc1OC |  | 2.33 µM (active)
39 | COC(=O)c1ccc(COC(=O)c2cnc(Cl)c(Cl)c2)cc1 | 30.7% | 
40 | Cc1cc(Nc2ccc(C(=O)N3CCCCC3)cc2)c2cccc(C)c2n1 | 12.9% | 
41 | COCCCn1c2nc3ccccc3nc2c2c(=O)n(Cc3ccc(Cl)cc3)c(C)nc21 | -3.86% | 
42 | COC(=O)c1ccc(NC(=O)CSc2nc(N)c(NC(=O)c3ccc(Br)o3)c(=O)[nH]2)cc1 | 3.29% | 
43 | COc1ccc(CNC(=O)CN(C(=O)c2csnn2)c2cnc3ccccc3c2)cc1 | 13.2% | 
44 | Cc1ccccc1N1CCN(C2CCCN(C(=O)c3cn4c(C)cccc4n3)C2)CC1 (stereo not given) | -29% | 
45 | O=C(COc1ccc2c3c(c(=O)oc2c1)CCCC3)NCC(O)c1ccccc1 (stereo not given) | 0.369% | 
